A number with no mark means an inactive call. Results filed as inconclusive are left out. The source made the active and inactive calls. Unless noted, the call rests on the fitted dose curve; in most records, active means well fitted curve in either direction with a large enough effect (not every such curve was filed as active); inconclusive means small, poorly fitted or top-dose-only effect, or another doubt; inactive means flat fitted curve, though single readings scatter.

The target of assay [1] is Lysosomal acid glucosylceramidase (Homo sapiens) (UniProt P04062). Kind of assay: Glucocerebrosidase-p2 (AID 348; in the data active means potency below about 10 µM; further: potency means the concentration at half of the fitted maximal effect). To be noted: purified GBA, blue fluorogenic substrate, 40 min. The method, boiled down:
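Compounds titrated from 0.6 nM upwards against 0.2 nM enzyme in pH 5.9 citric acid/KH2PO4, taurocholate, tween-20; blue fluorogenic substrate 80 uM, 40 min room temperature, stopped and read Ex 365/Em 440 for AC50.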

A short description of assay [2]: AP1 Signaling Pathway (AID 357).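 Further: ME-180 reporter cells stimulated with EGF at its EC50 level; on the % scale 0 is the no-effect control and ±100 the full control effect.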 The settings on record: ME-180 AP-1-bla reporter, EGF-induced, beta-lactamase ratio, 5 h; at 7.69 µM (top of the series) unless noted. The essentials:
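Cells are seeded overnight, exposed to compound titrations and an EC50 level of EGF for 5 hours at 37 °C, then loaded with CCF4 dye for 2.5 hours. Beta-lactamase activity under the AP-1 element is read as a blue/green ratio.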

Assay [3] addresses Cytochrome P450 1A2 (Homo sapiens) (UniProt P05177). The assay is described as follows: p450-cyp1a2 (AID 410; calls by dose curve; further: potency means the concentration at half of the fitted maximal effect;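 on activity change, negative = inhibition: -100% = full effect of reference inhibitor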). To be noted: recombinant CYP1A2, luciferin-ME demethylation, luminescence; series mostly up to 57 µM. The method, boiled down: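 20nM CYP1A2 with 100uM Luciferin-ME (at Km) in 100mM KPO4; compound preincubated 10 min, NADPH regeneration added, 60 min at room temperature. Luciferin quantified by luminescence after detection reagent; normalized to 57 uM furafylline.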

Assay [4] can be described thus: NFAT Signaling Pathway (AID 444).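 Further: carbachol stimulus at about its EC50 of 1 µM final; on the % scale 0 is the no-effect control and ±100 the full control effect.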 The settings on record: Jurkat NFAT-bla M1, carbachol, beta-lactamase ratio, 5 h; at 7.69 µM (top of the series) unless noted. The essentials:
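Jurkat cells carrying an NFAT-driven β-lactamase reporter and co-transfected muscarinic M1 receptor were treated with compound plus carbachol (1 uM final, an EC50 level) for 5 h at 37 °C. CCF4 loading followed for 1 h at RT; 460/530 nm ratio gave %activity.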

Assay [5] can be described thus: Stat Signaling Pathway (AID 446).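 Further: ME-180 cervical cancer cells given 40 pM IL-6 alongside compound; SIE-controlled beta-lactamase reporter measured as 460/530 nm FRET emission ratio; on the % scale 0 is the no-effect control and ±100 the full control effect.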 To be noted: ME-180 (cervical carcinoma) SIE beta-lactamase reporter, IL-6 stimulated, 5 h; at 7.69 µM (top of the series) unless noted. The method, boiled down:
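ME-180 SIE-bla cells; overnight plating; cpd + IL-6 40 pM, 5 h, 37 C; LiveBLAzer 2.5 h RT; 460/530 nm emission ratio. Normalized to 300 pM IL-6 and 125 nM JAK inhibitor controls.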

The target in assay [6] is Glucocorticoid receptor (Homo sapiens) (UniProt P04150). The assay is described as follows: GR-EFC Redistribution (AID 451; calls by dose curve; further: potency means the concentration at half of the fitted maximal effect). The settings on record: CHO-K1 GR-EFC translocation, beta-gal luminescence, 2 h. The method, boiled down:
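CHO-K1 cells stably expressing nuclear-localized β-gal enzyme acceptor and GR fused C-terminally to the enzyme donor fragment; ligand-driven nuclear translocation restores β-gal by complementation. Compounds titrated up to 46 uM final, 2 h at 37 °C; luminescence read.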

The target of assay [7] is 3',5'-cyclic-AMP phosphodiesterase 4B (Homo sapiens) (UniProt Q07343). The assay is described as follows: qHTS Assay for Inhibitors of PDE-IV (AID 607; active means well fitted activation curve with a large enough effect in the main read-out, with a control signal flat, not every such curve was filed as active; further: % of control where 0% means no effect). The settings on record: HEK293 ACTOne CNG channel cells, membrane potential fluorescence; series mostly up to 22.9 µM. The method, boiled down: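 ACTOne HEK293 cells carry a modified cAMP-gated CNG channel and express endogenous PDE4; plated 1000 cells/well, compounds up to 22.9 uM final. Membrane-potential dye fluorescence (ex 535/em 590) was read; parental cells received 10 uM forskolin + 100 uM RO 20-1724.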
3',5'-cyclic-AMP phosphodiesterase 4B (Homo sapiens), sequence (Q07343 whole entry, looked up): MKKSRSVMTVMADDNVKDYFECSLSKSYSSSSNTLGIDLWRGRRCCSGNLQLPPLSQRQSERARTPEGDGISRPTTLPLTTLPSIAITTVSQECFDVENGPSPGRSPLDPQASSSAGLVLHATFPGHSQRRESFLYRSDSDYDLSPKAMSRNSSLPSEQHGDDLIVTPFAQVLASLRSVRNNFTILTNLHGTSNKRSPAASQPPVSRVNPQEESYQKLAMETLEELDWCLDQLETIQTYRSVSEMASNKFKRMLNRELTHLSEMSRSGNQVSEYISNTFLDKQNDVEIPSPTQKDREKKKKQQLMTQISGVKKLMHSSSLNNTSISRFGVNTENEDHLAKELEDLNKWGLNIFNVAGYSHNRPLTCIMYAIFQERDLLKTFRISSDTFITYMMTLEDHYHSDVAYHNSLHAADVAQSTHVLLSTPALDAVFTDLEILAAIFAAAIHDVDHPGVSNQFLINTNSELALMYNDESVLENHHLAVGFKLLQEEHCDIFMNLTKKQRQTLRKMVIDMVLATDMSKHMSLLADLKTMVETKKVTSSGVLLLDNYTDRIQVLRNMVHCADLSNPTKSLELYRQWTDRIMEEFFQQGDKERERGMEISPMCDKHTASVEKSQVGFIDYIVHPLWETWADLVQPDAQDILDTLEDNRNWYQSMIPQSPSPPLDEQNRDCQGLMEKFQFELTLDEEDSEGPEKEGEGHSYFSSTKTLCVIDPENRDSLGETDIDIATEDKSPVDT
(Quantitative high-throughput screening tests each substance at several concentrations.)

Assay [8] can be described thus: Primary qHTS for small molecule stabilizers of the endoplasmic reticulum resident proteome: Secreted ER Calcium Modulated Protein (SERCaMP) assay (AID 1508630; active means well fitted curve in the direction sought with a large enough effect; an effect the other way counts as inactive or inconclusive; further: on the % scale 0 is the no-effect control and ±100 the full control effect). The settings on record: SH-SY5Y GLuc-SERCaMP (Gaussia luciferase released on ER calcium loss) secretion, thapsigargin, luminescence; series mostly up to 38.4 µM. The essentials: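 GLuc-SERCaMP-expressing SH-SY5Y cells, pretreated 16 h with compound, are challenged with thapsigargin to empty ER calcium stores; after 4 h, coelenterazine is added directly to the medium and luminescence is imaged.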

Assay [9] deals with Mitogen-activated protein kinase 10 (Mus musculus) (UniProt Q61831). Kind of assay: JNK3 AlphaScreen Assay (AID 530). To be noted: JNK3 lysate, c-Jun phosphorylation; series mostly up to 57.1 µM. The essentials:
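Inhibitors reduce antibody binding to phosphorylated biotin-cJun, lowering AlphaScreen luminescence. Lysates from HepG2 cells pre-activated by IL-1beta plus TNF-alpha supplied JNK3; compounds were titrated.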

Assay [10] addresses Cytochrome P450 3A4 (Homo sapiens) (UniProt P08684). The assay is described as follows: qHTS Assay for Inhibitors and Substrates of Cytochrome P450 3A4 (AID 884; active means well fitted curve in the direction sought with a large enough effect; an effect the other way counts as inactive or inconclusive; further: potency means the concentration at half of the fitted maximal effect; nearly all actives have a fitted effect of over 50% in size). The settings on record: recombinant CYP3A4, Luciferin-PPXE luminescence; series mostly up to 57.1 µM. The method, boiled down: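 20 nM human CYP3A4 with 25 uM Luciferin-PPXE (at KM) in 200 mM KPO4, preincubated 10 min with compound; NADPH regeneration started a 60 min RT reaction. Luciferin detected by luminescence, normalized to 57 uM ketoconazole as full inhibition.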

For assay [11] the target is unchanged. Kind of assay: qHTS Assay for Activators of Cytochrome P450 3A4 (AID 885; active means well fitted curve in the direction sought with a large enough effect; an effect the other way counts as inactive or inconclusive; further: nearly all actives have a fitted effect of over 65% in size). To be noted: recombinant CYP3A4, Luciferin-PPXE luminescence, 60 min; series mostly up to 57.1 µM. The essentials: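 20nM CYP3A4 + 25uM Luciferin-PPXE (=KM), 200mM KPO4; cpd 10 min RT; NADPH regen, 60 min RT; stop w/ detection buffer, 20 min; luminescence. Normalized to 57 uM ketoconazole.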

The target of assay [12] is Cytochrome P450 2D6 (Homo sapiens) (UniProt P10635). The assay is described as follows: qHTS Assay for Inhibitors and Substrates of Cytochrome P450 2D6 (AID 891; active means well fitted curve in the direction sought with a large enough effect; an effect the other way counts as inactive or inconclusive; further: potency means the concentration at half of the fitted maximal effect; nearly all actives have a fitted effect of over 60% in size). The settings on record: recombinant CYP2D6, luciferin-ME EGE luminescence; series mostly up to 57.1 µM. The essentials:
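Human CYP2D6 (5 nM) with 30 uM Luciferin-ME EGE (at Km) in 100 mM KPO4, compound preincubated 10 min, then NADPH regeneration system for 60 min at room temperature. Luciferin read by luminescence; normalized to 1.43 uM quinidine.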

Assay [13] has as its target Glucocorticoid receptor (Homo sapiens) (UniProt P04150). The assay is described as follows: GR-GFP Redistribution (AID 450;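 active means compounds whose dose series gives a full or clear partial fitted curve of increased nuclear translocation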; further: potency means the concentration at half of the fitted maximal effect). To be noted: U2OS GR-GFP nuclear translocation, laser cytometry, 2 h.
Assay [14] has as its target Cytochrome P450 2C19 (Homo sapiens) (UniProt P33261). Kind of assay: qHTS Assay for Inhibitors and Substrates of Cytochrome P450 2C19 (AID 899; active means well fitted curve in the direction sought with a large enough effect; an effect the other way counts as inactive or inconclusive; further: nearly all actives have a fitted effect of over 60% in size; further: potency means the concentration at half of the fitted maximal effect). The settings on record: recombinant CYP2C19, luciferin-H EGE luminescence; series mostly up to 57.1 µM. The essentials:
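In 50mM KPO4, the reaction held 5nM enzyme and KM-level (10uM) Luciferin-H EGE; it ran 60 min at 37C after NADPH regeneration and a 10 min compound preincubation. Luminescence values were scaled to 57uM ketoconazole as complete inhibition.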

Cytochrome P450 2C19 (Homo sapiens), sequence (P33261 whole entry, looked up): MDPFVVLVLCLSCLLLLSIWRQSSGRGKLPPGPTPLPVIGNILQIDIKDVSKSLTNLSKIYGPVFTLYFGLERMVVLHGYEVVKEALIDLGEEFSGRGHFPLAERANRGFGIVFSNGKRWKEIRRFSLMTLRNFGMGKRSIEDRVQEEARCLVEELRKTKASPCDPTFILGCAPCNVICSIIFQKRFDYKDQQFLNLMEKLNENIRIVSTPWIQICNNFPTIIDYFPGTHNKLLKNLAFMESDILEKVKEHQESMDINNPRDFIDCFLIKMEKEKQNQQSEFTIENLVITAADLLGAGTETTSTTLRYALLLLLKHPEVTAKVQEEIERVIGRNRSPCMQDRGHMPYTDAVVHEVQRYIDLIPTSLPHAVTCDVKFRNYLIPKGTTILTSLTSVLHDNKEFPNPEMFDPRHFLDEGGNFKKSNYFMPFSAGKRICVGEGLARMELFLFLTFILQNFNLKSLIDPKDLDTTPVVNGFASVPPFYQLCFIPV
Cytochrome P450 3A4 (Homo sapiens), sequence (P08684 whole entry, looked up): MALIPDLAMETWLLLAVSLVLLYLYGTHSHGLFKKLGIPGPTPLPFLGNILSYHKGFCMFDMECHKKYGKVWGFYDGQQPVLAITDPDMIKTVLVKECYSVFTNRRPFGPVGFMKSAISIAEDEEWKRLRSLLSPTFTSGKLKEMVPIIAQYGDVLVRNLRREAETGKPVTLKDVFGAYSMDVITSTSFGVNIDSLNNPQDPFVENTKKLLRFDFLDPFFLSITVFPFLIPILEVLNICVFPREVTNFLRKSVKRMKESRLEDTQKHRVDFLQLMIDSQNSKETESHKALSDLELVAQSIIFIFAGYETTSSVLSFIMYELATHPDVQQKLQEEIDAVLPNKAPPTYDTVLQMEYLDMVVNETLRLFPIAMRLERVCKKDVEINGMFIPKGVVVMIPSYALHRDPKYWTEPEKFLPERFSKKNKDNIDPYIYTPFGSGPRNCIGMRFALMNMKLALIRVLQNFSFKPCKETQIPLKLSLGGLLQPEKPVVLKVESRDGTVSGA
Cytochrome P450 1A2 (Homo sapiens), sequence (P05177 whole entry, looked up): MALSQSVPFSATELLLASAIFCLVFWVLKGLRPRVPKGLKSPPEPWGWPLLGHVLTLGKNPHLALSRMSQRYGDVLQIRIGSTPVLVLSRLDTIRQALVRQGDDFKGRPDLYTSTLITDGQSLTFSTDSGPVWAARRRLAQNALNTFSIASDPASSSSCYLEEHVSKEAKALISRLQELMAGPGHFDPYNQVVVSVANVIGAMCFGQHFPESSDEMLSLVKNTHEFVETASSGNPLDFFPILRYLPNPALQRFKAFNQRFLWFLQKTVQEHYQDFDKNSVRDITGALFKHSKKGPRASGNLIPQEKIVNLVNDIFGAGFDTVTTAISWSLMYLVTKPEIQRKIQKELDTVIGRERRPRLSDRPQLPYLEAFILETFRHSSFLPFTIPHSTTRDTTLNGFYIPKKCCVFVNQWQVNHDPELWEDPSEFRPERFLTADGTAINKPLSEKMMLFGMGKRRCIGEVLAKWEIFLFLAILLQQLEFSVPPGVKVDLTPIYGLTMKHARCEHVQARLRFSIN
Lysosomal acid glucosylceramidase (Homo sapiens), sequence (P04062 whole entry, looked up): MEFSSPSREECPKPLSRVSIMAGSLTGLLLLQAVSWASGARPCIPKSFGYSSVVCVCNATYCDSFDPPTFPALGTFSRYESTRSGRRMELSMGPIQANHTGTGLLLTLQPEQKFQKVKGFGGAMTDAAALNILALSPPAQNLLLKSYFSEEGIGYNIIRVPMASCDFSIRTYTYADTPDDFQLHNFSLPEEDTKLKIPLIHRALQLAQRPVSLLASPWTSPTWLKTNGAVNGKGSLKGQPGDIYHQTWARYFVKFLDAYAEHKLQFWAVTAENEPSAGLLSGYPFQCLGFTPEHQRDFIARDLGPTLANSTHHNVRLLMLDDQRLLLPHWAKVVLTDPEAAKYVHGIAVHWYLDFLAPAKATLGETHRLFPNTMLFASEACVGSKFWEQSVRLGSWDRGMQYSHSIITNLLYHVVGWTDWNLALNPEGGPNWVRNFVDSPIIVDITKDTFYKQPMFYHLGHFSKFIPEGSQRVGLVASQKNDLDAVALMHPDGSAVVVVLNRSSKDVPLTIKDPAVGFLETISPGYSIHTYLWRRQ
Glucocorticoid receptor (Homo sapiens), sequence (P04150 whole entry, looked up, the tested form may be a part): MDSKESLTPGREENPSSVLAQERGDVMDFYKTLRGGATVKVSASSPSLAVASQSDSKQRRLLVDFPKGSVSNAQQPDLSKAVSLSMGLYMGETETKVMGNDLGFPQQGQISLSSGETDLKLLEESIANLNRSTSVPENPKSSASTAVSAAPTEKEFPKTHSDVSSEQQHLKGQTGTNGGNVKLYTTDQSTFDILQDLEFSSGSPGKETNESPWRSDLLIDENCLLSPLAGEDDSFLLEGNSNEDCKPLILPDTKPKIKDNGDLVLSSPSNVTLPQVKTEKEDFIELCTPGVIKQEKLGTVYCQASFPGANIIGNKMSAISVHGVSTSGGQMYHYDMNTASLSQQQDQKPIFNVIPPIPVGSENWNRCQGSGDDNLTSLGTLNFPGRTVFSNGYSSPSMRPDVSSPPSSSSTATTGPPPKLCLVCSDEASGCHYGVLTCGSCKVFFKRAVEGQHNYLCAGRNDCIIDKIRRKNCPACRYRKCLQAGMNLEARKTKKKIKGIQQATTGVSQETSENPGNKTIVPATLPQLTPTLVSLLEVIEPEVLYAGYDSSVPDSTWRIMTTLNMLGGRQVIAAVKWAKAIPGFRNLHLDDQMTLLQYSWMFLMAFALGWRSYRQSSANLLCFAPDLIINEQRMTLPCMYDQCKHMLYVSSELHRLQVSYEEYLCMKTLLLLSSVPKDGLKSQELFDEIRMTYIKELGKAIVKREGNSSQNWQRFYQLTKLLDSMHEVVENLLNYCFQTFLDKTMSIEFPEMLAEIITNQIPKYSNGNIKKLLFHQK
Cytochrome P450 2D6 (Homo sapiens), sequence (P10635 whole entry, looked up): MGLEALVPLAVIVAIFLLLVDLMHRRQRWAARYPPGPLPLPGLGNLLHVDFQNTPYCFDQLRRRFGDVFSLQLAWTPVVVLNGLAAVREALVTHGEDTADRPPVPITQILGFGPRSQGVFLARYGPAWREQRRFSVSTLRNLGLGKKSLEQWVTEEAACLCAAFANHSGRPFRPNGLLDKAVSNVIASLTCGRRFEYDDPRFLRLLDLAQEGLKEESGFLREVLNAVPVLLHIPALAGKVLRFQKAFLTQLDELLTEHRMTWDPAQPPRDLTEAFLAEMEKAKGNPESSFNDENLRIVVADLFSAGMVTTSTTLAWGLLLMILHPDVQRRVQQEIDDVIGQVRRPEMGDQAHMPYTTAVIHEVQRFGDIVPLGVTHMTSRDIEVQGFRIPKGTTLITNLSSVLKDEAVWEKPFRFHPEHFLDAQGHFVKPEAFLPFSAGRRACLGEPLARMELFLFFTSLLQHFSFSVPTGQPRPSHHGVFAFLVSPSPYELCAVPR

With `Cn1cccc1C(=O)N1CCC2(CCCN(c3ccc(-c4ccccc4)cc3)C2)CC1`, the results for the Potency in assay [1], in assay [3] and in [6] were more than 11.4 µM, 15.8 µM (active) and more than 46 µM, respectively. The activity change, negative = inhibition was 15.7% in [2] and -14.9% in assay [4]. Besides, the activity, negative = inhibition in assay [5] is 3.39%. Further, the Potency entry in assay [7] was “inactive”. In addition, in assay [8], the result was inactive.
For the compound `O=S(=O)(c1ccccc1)N1CCC2(CCN(Cc3ccncc3)CC2)CC1`, the Potency in assay [1] is more than 11.4 µM; in [6] it was more than 46 µM; in assay [10], 3.98 µM (active). For the same compound, the activity change, negative = inhibition in [2] is -0.758%. The Potency result in assay [3], in [9], in [7] and in assay [11] was “inactive” throughout. The activity, negative = inhibition in [5] is 7.32%. Also, in assay [8], the outcome was inactive.
Turning to `O=C(c1ccco1)N1CCC2(CCCN(Cc3ccncc3)C2)CC1`, the Potency was more than 11.4 µM in [1]; 15.8 µM (active) in [3]; more than 46 µM in assay [6]; 5.01 µM (active) in assay [10]; 3.16 µM (active) in assay [12]. Moreover, the activity change, negative = inhibition in [2] was -1.32%. Further, in [5], the activity, negative = inhibition was -14.4%. Besides, the Potency result in [9], in [7] and in assay [11] was “inactive” each time. For the same compound, the outcome in [8] was inactive.
Take `CN1CCN(c2ncc3nc(-c4ccc(Cl)cc4)c(=O)n(CCC#N)c3n2)CC1`: the Potency in assay [1] is more than 11.4 µM; in assay [3], 15.8 µM (active); in [13], more than 9.22 µM; in assay [6], more than 46 µM. Also, the results for the activity change, negative = inhibition in assay [2] and in [4] were 130% [activator] (active) and 214% [activator] (active), respectively. In addition, the Potency entry in [9], in [7] and in assay [14] was “inactive” each time. Moreover, the result in assay [8] was inactive.
For `O=C(c1ccncc1)N1CCC2(CC1)CCN(c1ncccn1)CC2`, the Potency is more than 11.4 µM in assay [1], 20 µM (active) in assay [3], more than 46 µM in assay [6] and 2.51 µM (active) in assay [14]. The activity change, negative = inhibition in [2] is -2.2%; in assay [4], 11.7%. The Potency result in assay [9] and in assay [7] was “inactive” each time. The outcome in assay [8] was inactive.
For the compound `c1csc(CNc2nc(-c3ccc4c(c3)OCO4)nc3ccccc23)c1`, the Potency is more than 11.4 µM in assay [1]; 0.794 µM (active) in [3]; more than 46 µM in [13]; more than 46 µM in assay [6]; 3.16 µM (active) in assay [14]. The activity change, negative = inhibition in assay [2] is 0.483%. Also, in assay [5], the activity, negative = inhibition was -13.1%. Besides, the Potency result in [9] and in assay [11] was “inactive” each time. The result in assay [8] was inactive.
With `CCNc1ncc2nc(-c3ccc(OC)cc3)c(=O)n(-c3ccc(OC)cc3)c2n1`, the Potency is more than 11.4 µM in [1], more than 9.22 µM in [13] and more than 46 µM in assay [6]. The results for the activity change, negative = inhibition in assay [2] and in assay [4] were -16% and -5.13%, respectively. Further, the Potency result in assay [3], in assay [9] and in assay [11] was “inactive” throughout. In addition, the result in [8] was inactive.

The record behind these values is PubChem BioAssay (NCATS).
